{
  "source": "the supplement of paper PMC8728848",
  "assay_in_all_cases": "glycan array binding signal (z-score within array); higher = stronger binding",
  "conditions_in_all_cases": "glycan notation: IUPAC condensed, linker removed",
  "key": {"[1]": {"target": "GalNAc(b1-3)Gal(a1-4)Gal(b1-4)GlcNAc", "method_in_brief": "(§1)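 Columns mapping to the same glycan were averaged after glycan names were converted to IUPAC-condensed notation. The data come from 3228 arrays in the Consortium for Functional Glycomics database, limited to those with an available protein sequence. Binding is reported as a within-array Z-score averaged across arrays of one protein sequence and across linkers.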"}, "[2]": {"target": "GlcNAc(a1-4)Gal(b1-4)GalNAc", "method_in_brief": "as §1"}, "[3]": {"target": "GlcNAc(b1-2)Man(a1-3)[GlcNAc(b1-2)Man(a1-6)]Man(b1-4)GlcNAc(b1-4)GlcNAc", "method_in_brief": "as §1"}, "[4]": {"target": "GlcNAc(b1-2)[GlcNAc(b1-4)]Man(a1-3)[GlcNAc(b1-4)][GlcNAc(b1-2)Man(a1-6)]Man(b1-4)GlcNAc(b1-4)GlcNAc", "method_in_brief": "as §1"}, "[5]": {"target": "GlcNAc(b1-3)Gal(b1-4)GlcNAc(b1-3)Gal(b1-4)GlcNAc(b1-2)[GlcNAc(b1-3)Gal(b1-4)GlcNAc(b1-3)Gal(b1-4)GlcNAc(b1-6)]Man(a1-6)[GlcNAc(b1-3)Gal(b1-4)GlcNAc(b1-3)Gal(b1-4)GlcNAc(b1-2)Man(a1-3)]Man(b1-4)GlcNAc(b1-4)[Fuc(a1-6)]GlcNAc", "method_in_brief": "as §1"}, "[6]": {"target": "GlcNAc(b1-3)Gal(b1-4)GlcNAc(b1-3)Gal(b1-4)GlcNAc(b1-3)Gal(b1-4)GlcNAc(b1-3)Gal(b1-4)GlcNAc(b1-2)Man(a1-3)[GlcNAc(b1-3)Gal(b1-4)GlcNAc(b1-3)Gal(b1-4)GlcNAc(b1-3)Gal(b1-4)GlcNAc(b1-3)Gal(b1-4)GlcNAc(b1-2)Man(a1-6)]Man(b1-4)GlcNAc(b1-4)GlcNAc", "method_in_brief": "as §1"}, "[7]": {"target": "GlcNAc(b1-3)Gal(b1-4)GlcNAc(b1-6)[GlcNAc(b1-3)]Gal(b1-4)GlcNAc", "method_in_brief": "as §1"}, "[8]": {"target": "GlcNAc(b1-4)[GlcNAc(b1-6)]GalNAc", "method_in_brief": "as §1"}, "[9]": {"target": "Man(a1-2)Man(a1-2)Man(a1-3)Man", "method_in_brief": "as §1"}, "[10]": {"target": "Man(a1-2)Man(a1-2)Man(a1-6)[Man(a1-3)]Man", "method_in_brief": "as §1"}, "[11]": {"target": "Man(a1-2)Man(a1-3)[Man(a1-2)Man(a1-6)]Man(a1-6)[Man(a1-2)Man(a1-2)Man(a1-3)]Man", "method_in_brief": "as §1"}, "[12]": {"target": "Man(a1-3)[Man(a1-6)]Man(a1-6)[Man(a1-2)Man(a1-3)]Man(b1-4)GlcNAc(b1-4)GlcNAc", "method_in_brief": "as §1"}, "[13]": {"target": "Neu5Ac(a2-3)Gal(b1-3)GlcNAc(b1-4)Gal(b1-4)Glc", "method_in_brief": "as §1"}, "[14]": {"target": "Neu5Ac(a2-3)Gal(b1-3)[Neu5Ac(a2-6)]GalNAc", "method_in_brief": "as §1"}, "[15]": {"target": "Neu5Ac(a2-3)Gal(b1-4)GlcNAc(b1-3)GalNAc", "method_in_brief": "as §1"}, "[16]": {"target": "Neu5Ac(a2-3)Gal(b1-4)GlcNAc6S", "method_in_brief": "as §1"}, "[17]": {"target": "Neu5Ac(a2-3)Gal(b1-4)[Fuc(a1-3)]GlcNAc(b1-3)Gal(b1-4)GlcNAc", "method_in_brief": "as §1"}, "[18]": {"target": "Neu5Ac(a2-3)Gal(b1-4)[Fuc(a1-3)]GlcNAc6S", "method_in_brief": "as §1"}, "[19]": {"target": "Neu5Ac(a2-3)GalNAc(b1-4)GlcNAc", "method_in_brief": "as §1"}, "[20]": {"target": "Neu5Ac(a2-3)[GalNAc(b1-4)]Gal(b1-4)GlcNAc", "method_in_brief": "as §1"}, "[21]": {"target": "Neu5Ac(a2-6)Gal(b1-4)GlcNAc(b1-2)Man", "method_in_brief": "as §1"}, "[22]": {"target": "Neu5Ac(a2-6)Gal(b1-4)GlcNAc(b1-2)Man(a1-3)[GlcNAc(b1-2)Man(a1-6)]Man(b1-4)GlcNAc(b1-4)GlcNAc", "method_in_brief": "as §1"}, "[23]": {"target": "Neu5Ac(a2-6)Gal(b1-4)GlcNAc(b1-2)Man(a1-3)[Man(a1-6)]Man(b1-4)GlcNAc(b1-4)GlcNAc", "method_in_brief": "as §1"}, "[24]": {"target": "Neu5Ac(a2-6)Gal(b1-4)GlcNAc(b1-2)Man(a1-6)Man(b1-4)GlcNAc(b1-4)GlcNAc", "method_in_brief": "as §1"}, "[25]": {"target": "Neu5Ac(a2-6)Gal(b1-4)GlcNAc(b1-2)Man(a1-6)[Man(a1-3)]Man(b1-4)GlcNAc(b1-4)GlcNAc", "method_in_brief": "as §1"}, "[26]": {"target": "Neu5Ac(a2-6)Gal(b1-4)GlcNAc(b1-2)[Neu5Ac(a2-6)Gal(b1-4)GlcNAc(b1-4)]Man(a1-3)[GlcNAc(b1-4)][Neu5Ac(a2-6)Gal(b1-4)GlcNAc(b1-2)[Neu5Ac(a2-6)Gal(b1-4)GlcNAc(b1-6)]Man(a1-6)]Man(b1-4)GlcNAc(b1-4)GlcNAc", "method_in_brief": "as §1"}},
  "note": "The sample as a whole holds a higher share of the strongest signals than the screen did.",
  "data": [
    {"binder": "GS7807P-bth-537-23-537 (Bacteroides thetaiotaomicron) (protein) NYENINSNPYEAPDLSADGYALGSAMNNLAGCVVSPDVNTAQFTDCLLGGPLGGYFADSNAGFTETISNFNPKDDWSRVFLKSDKIIPTLYSNLTQVKLVSQNTNDPVPYAIAQVIKVAAMHRVTDAFGPIPYSQIGANGEIATPYDSQEVTYNTFFDELNAAIATLNENSNEQLVPTADYIYKGDVKKWIRFANSLKLRLAIRIAYANPVKAQQMAEEAVNPANGGVIESNADNATWNYFETSQNPIYVATRYNQVQTSDHGGVPCLTGGDTHAAADIICYMNGYKDNRREKFFTKSEWAGQDYVGMRRGIVIPELKTTGHKYSGVNIAPTSPLYWMNAAEVAFLRAEGQAVFNFSMGGTAESFYNQGIRLSFEQWGADGVEDYLKDDVNKPTAYTDPAGTNTYQNALSNITIKWNDSADKEEKQERIIVQKWIANWQLGNEAWADFRRTGYPKLIPVKENKSGGVVDSEKGARRMPYPLDEFVSNKANVEYAIANYLHGADNMATDVWWASKK", "values": [
      {"measurement": "glycan array binding signal (z-score)", "setting": "[1]", "value": 0.36},
      {"measurement": "glycan array binding signal (z-score)", "setting": "[2]", "value": -0.138},
      {"measurement": "glycan array binding signal (z-score)", "setting": "[3]", "value": -0.374},
      {"measurement": "glycan array binding signal (z-score)", "setting": "[4]", "value": -0.39},
      {"measurement": "glycan array binding signal (z-score)", "setting": "[5]", "value": 19.1},
      {"measurement": "glycan array binding signal (z-score)", "setting": "[6]", "value": 0.265},
      {"measurement": "glycan array binding signal (z-score)", "setting": "[7]", "value": -0.326},
      {"measurement": "glycan array binding signal (z-score)", "setting": "[8]", "value": -0.32},
      {"measurement": "glycan array binding signal (z-score)", "setting": "[9]", "value": -0.398},
      {"measurement": "glycan array binding signal (z-score)", "setting": "[10]", "value": -0.343},
      {"measurement": "glycan array binding signal (z-score)", "setting": "[11]", "value": -0.267},
      {"measurement": "glycan array binding signal (z-score)", "setting": "[12]", "value": 2},
      {"measurement": "glycan array binding signal (z-score)", "setting": "[13]", "value": -0.398},
      {"measurement": "glycan array binding signal (z-score)", "setting": "[14]", "value": -0.387},
      {"measurement": "glycan array binding signal (z-score)", "setting": "[15]", "value": -0.371},
      {"measurement": "glycan array binding signal (z-score)", "setting": "[16]", "value": -0.377},
      {"measurement": "glycan array binding signal (z-score)", "setting": "[17]", "value": 0.04},
      {"measurement": "glycan array binding signal (z-score)", "setting": "[18]", "value": -0.338},
      {"measurement": "glycan array binding signal (z-score)", "setting": "[19]", "value": -0.329},
      {"measurement": "glycan array binding signal (z-score)", "setting": "[20]", "value": -0.363},
      {"measurement": "glycan array binding signal (z-score)", "setting": "[21]", "value": -0.32},
      {"measurement": "glycan array binding signal (z-score)", "setting": "[22]", "value": -0.356},
      {"measurement": "glycan array binding signal (z-score)", "setting": "[23]", "value": 1.81},
      {"measurement": "glycan array binding signal (z-score)", "setting": "[24]", "value": 0.297},
      {"measurement": "glycan array binding signal (z-score)", "setting": "[25]", "value": 5.2},
      {"measurement": "glycan array binding signal (z-score)", "setting": "[26]", "value": -0.083}
    ]}
  ]
}
